Data published in PubChem BioAssay (Tox21).
Inconclusive results are not listed. Activity calls are given as the source filed them. Calls come from the whole dose curve; as a rule, active = well fitted curve in the direction sought with a large enough effect in the repeat runs; inconclusive = weak or mixed curves; inactive = no such curve, though single readings can be large; an effect the other way counts as inactive or inconclusive.

Test: qHTS assay to identify small molecule antagonists of the estrogen related receptor (ERR) signaling pathway (AID 1224819; note: nearly all actives have a fitted effect of over 50% in size;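 for activity change, negative = inhibition: luminescence from an ERR-driven luciferase reporter measured with One-Glo reagent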)
Conditions: ERR reporter cell line, luciferase inhibition; series mostly up to 46.1 µM; activity change, negative = inhibition: at the top concentration
Summary of the method: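 Seed ERR cells 2,000/well; rest 6 h at 37 C/5% CO2; pin compounds in DMSO; incubate 18 h at 37 C; add One-Glo; wait 30 min at room temperature; measure luminescence.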
% is set by controls: 0 for no effect and ±100 for the full control effect; potency is the fitted concentration of half-maximal effect.

SMILES | activity change, negative = inhibition | Potency
CCCN(CCC)[C@@H]1CCc2cccc(O)c2C1 | 4.61% (inactive) | –
CCCN(CCC)[C@H]1CCc2c(F)ccc(O)c2C1 | 13.8% (inactive) | –
COc1ccc2c(c1)C13CCCCC1C(C2)N(C)CC3 (centres undefined) | 8.99% (inactive) | –
O=C1/C(=C/c2ccccc2)C[C@@]2(O)[C@H]3Cc4ccc(O)c5c4[C@@]2(CCN3CC2CC2)[C@H]1O5 | – | 2.37 µM (active)
N[C@@H](Cn1oc(=O)[nH]c1=O)C(=O)O | 3.9% (inactive) | –
CC(C)(O)[C@@H]1[C@H]2OC(=O)[C@@H]1[C@]1(O)C[C@H]3O[C@]34C(=O)O[C@H]2[C@]14C (tested in a mixture with another compound) | 13.4% (inactive) | –

Test: qHTS assay to identify small molecule agonists of the estrogen related receptor (ERR) signaling pathway (AID 1224820)
Conditions: ERR reporter cell line, luciferase agonist mode; series mostly up to 46.1 µM; activation: at the top concentration
Summary of the method: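 Luminescence readout (One-Glo, 30 min RT) from NTP-supplied ERR cell line exposed to compounds for 18 h at 37 C. Cells seeded 2,000 per well and pre-incubated 6 h before pin-tool compound transfer.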

SMILES | activation | Potency
C[C@H](Cc1ccc2c(c1)OC(C(=O)O)(C(=O)O)O2)NC[C@H](O)c1cccc(Cl)c1 | 15% (inactive) | –
Cn1cnc(CCN)c1 | 12.2% (inactive) | –
CC(N)Cc1c[nH]c2ccc(O)cc12 (centres undefined) | 9.05% (inactive) | –
COC(=O)N1CCN(C(=O)Cc2ccc(Cl)c(Cl)c2)C(CN2CCCC2)C1 (centres undefined) | 7.54% (inactive) | –
COc1ccc2[nH]cc(CCN)c2c1 | 3.72% (inactive) | –
CC(=O)OCC1=C(C(=O)[O-])N2C(=O)[C@@H](NC(=O)CCC[C@@H](N)C(=O)[O-])[C@H]2SC1.[Zn+2] | 11.8% (inactive) | –
CCOC(=O)c1ncn2c1[C@@H]1CCCN1C(=O)c1cc(OC)ccc1-2 | -27.6% (inactive) | –
CCCN1CCc2cc(O)cc3c2[C@H]1Cc1ccc(O)c(O)c1-3 | 1.11% (inactive) | –
C#CCOC(=O)C1=CCCN(C)C1 | – | 22 µM (active)
NCc1cc(=O)[nH]o1 | 18.5% (inactive) | –
O=c1ccc2[nH]cc(C3=CCNCC3)c2[nH]1 | 2.8% (inactive) | –
Oc1ccc2c3c1O[C@H]1c4[nH]c5ccccc5c4C[C@@]4(O)C(C2)N(CC2CC2)CCC314 (some centres undefined) | -11.8% (inactive) | –
CNCCc1c[nH]c2ccc(O)cc12 | -6.62% (inactive) | –
C[C@H](N)Cc1cccc(C(F)(F)F)c1 | 12% (inactive) | –
O=C1CCCN1CC#CCN1CCCC1 | 15% (inactive) | –
Cc1sc2ccccc2c1CC1=NCCN1 | -9.46% (inactive) | –
NCC(CP(=O)(O)O)c1ccc(Cl)cc1 (centres undefined) | -3.91% (inactive) | –
O=C(O)[C@@H]1CCN1 | 15.5% (inactive) | –
CN1CCc2cccc(Cl)c2CC1 | 11.5% (inactive) | –
CC[C@@]1(O)C(=O)OCc2c1cc1n(c2=O)Cc2cc3ccccc3nc2-1 | -76.6% (inactive) | –

SMILES | activation | Potency
NC(CCP(=O)(O)O)C(=O)O (centres undefined) | 14.3% (inactive) | –
CC(C)[C@H]1CN[C@H](C(=O)O)[C@H]1CC(=O)O | 13.3% (inactive) | –
CNc1ccc2oc(C[C@H]3O[C@@]4(CC[C@H]3C)O[C@H]([C@H](C)C(=O)c3ccc[nH]3)[C@H](C)C[C@H]4C)nc2c1C(=O)O | -100% (inactive) | –
Cc1[nH]c2ccc(O)cc2c1CCN | 6.49% (inactive) | –
NC(N)=Nc1ccc2[nH]c3c(c2c1)C[C@@]1(O)[C@H]2Cc4ccc(O)c5c4[C@@]1(CCN2CC1CC1)[C@H]3O5 | 15.1% (inactive) | –
Clc1ccc(N2CC3CCC(C2)N3)nn1 | 11.4% (inactive) | –
Nc1ccc(CCN2CCN(c3cccc(C(F)(F)F)c3)CC2)cc1 | -62.2% (inactive) | –
C[N+]1(C)CCc2cc3c(cc2[C@H]1[C@@H]1OC(=O)c2c1ccc1c2OCO1)OCO3 | 9.45% (inactive) | –
COc1cc(C(O)CN)ccc1O (centres undefined) | 8.65% (inactive) | –
c1ccc2c(N3CCNCC3)cccc2c1 | 0.116% (inactive) | –
CC(=O)NBr | 14.1% (inactive) | –
CN1CCC(c2c[nH]c3ccc(O)cc23)CC1 | 10.8% (inactive) | –
CCCN(CCC)[C@@H]1CCc2ccc(O)cc2C1 | 1.55% (inactive) | –
CC(C)CC(NP(=O)(O)O[C@@H]1O[C@@H](C)[C@H](O)[C@@H](O)[C@H]1O)C(=O)NC(Cc1c[nH]c2ccccc12)C(=O)O (some centres undefined) | 21.9% (inactive) | –
CCCN(CCC)[C@@H]1CCc2cccc(O)c2C1 | 3.36% (inactive) | –
CCCN(CCC)[C@H]1CCc2c(F)ccc(O)c2C1 | 14.9% (inactive) | –
COc1ccc2c(c1)C13CCCCC1C(C2)N(C)CC3 (centres undefined) | 8.97% (inactive) | –
O=C1/C(=C/c2ccccc2)C[C@@]2(O)[C@H]3Cc4ccc(O)c5c4[C@@]2(CCN3CC2CC2)[C@H]1O5 | -106% (inactive) | –
N[C@@H](Cn1oc(=O)[nH]c1=O)C(=O)O | -8.51% (inactive) | –
CC(C)(O)[C@@H]1[C@H]2OC(=O)[C@@H]1[C@]1(O)C[C@H]3O[C@]34C(=O)O[C@H]2[C@]14C (tested in a mixture with another compound) | 14.4% (inactive) | –

Test: qHTS assay to identify small molecule antagonists of the estrogen related receptor signaling pathway with the pleiotropic PPARgamma coactivator (PGC) cell viability counter screen (AID 1224822;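 note: viability read after 17.5 h compound exposure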)
Conditions: ERR/PGC reporter cell line viability counter screen; series mostly up to 46.1 µM; viability change, negative = cytotoxic: at the top concentration
Summary of the method: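 17.5 h compound treatment of PGC/ERR cells at 37 C; readout CellTiter-Fluor fluorescence; run alongside the PGC/ERR antagonist screen to flag cytotoxic compounds.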

SMILES | viability change, negative = cytotoxic | Potency
C[C@H](Cc1ccc2c(c1)OC(C(=O)O)(C(=O)O)O2)NC[C@H](O)c1cccc(Cl)c1 | 4.42% (inactive) | –
Cn1cnc(CCN)c1 | 2.18% (inactive) | –
CC(N)Cc1c[nH]c2ccc(O)cc12 (centres undefined) | 9.29% (inactive) | –
COC(=O)N1CCN(C(=O)Cc2ccc(Cl)c(Cl)c2)C(CN2CCCC2)C1 (centres undefined) | 7.01% (inactive) | –
COc1ccc2[nH]cc(CCN)c2c1 | 4.39% (inactive) | –
CC(=O)OCC1=C(C(=O)[O-])N2C(=O)[C@@H](NC(=O)CCC[C@@H](N)C(=O)[O-])[C@H]2SC1.[Zn+2] | 6.61% (inactive) | –
CCOC(=O)c1ncn2c1[C@@H]1CCCN1C(=O)c1cc(OC)ccc1-2 | -8.9% (inactive) | –
C#CCOC(=O)C1=CCCN(C)C1 | -3.4% (inactive) | –
NCc1cc(=O)[nH]o1 | 11.5% (inactive) | –
O=c1ccc2[nH]cc(C3=CCNCC3)c2[nH]1 | 5.55% (inactive) | –
Oc1ccc2c3c1O[C@H]1c4[nH]c5ccccc5c4C[C@@]4(O)C(C2)N(CC2CC2)CCC314 (some centres undefined) | -7.04% (inactive) | –
CNCCc1c[nH]c2ccc(O)cc12 | 11.2% (inactive) | –
C[C@H](N)Cc1cccc(C(F)(F)F)c1 | 2.54% (inactive) | –
O=C1CCCN1CC#CCN1CCCC1 | 11.7% (inactive) | –
Cc1sc2ccccc2c1CC1=NCCN1 | 1.88% (inactive) | –
NCC(CP(=O)(O)O)c1ccc(Cl)cc1 (centres undefined) | 3.87% (inactive) | –
O=C(O)[C@@H]1CCN1 | 3% (inactive) | –
CN1CCc2cccc(Cl)c2CC1 | -2.91% (inactive) | –
CC[C@@]1(O)C(=O)OCc2c1cc1n(c2=O)Cc2cc3ccccc3nc2-1 | 3.3% (inactive) | –

SMILES | viability change, negative = cytotoxic | Potency
NC(CCP(=O)(O)O)C(=O)O (centres undefined) | 7.99% (inactive) | –
CC(C)[C@H]1CN[C@H](C(=O)O)[C@H]1CC(=O)O | 8.95% (inactive) | –
CNc1ccc2oc(C[C@H]3O[C@@]4(CC[C@H]3C)O[C@H]([C@H](C)C(=O)c3ccc[nH]3)[C@H](C)C[C@H]4C)nc2c1C(=O)O | – | 9.44 µM (active)
Cc1[nH]c2ccc(O)cc2c1CCN | 5.73% (inactive) | –
Clc1ccc(N2CC3CCC(C2)N3)nn1 | 7.34% (inactive) | –
Nc1ccc(CCN2CCN(c3cccc(C(F)(F)F)c3)CC2)cc1 | -19% (inactive) | –
C[N+]1(C)CCc2cc3c(cc2[C@H]1[C@@H]1OC(=O)c2c1ccc1c2OCO1)OCO3 | 12% (inactive) | –
COc1cc(C(O)CN)ccc1O (centres undefined) | 4.43% (inactive) | –
c1ccc2c(N3CCNCC3)cccc2c1 | -5.82% (inactive) | –
CC(=O)NBr | 8.22% (inactive) | –
CN1CCC(c2c[nH]c3ccc(O)cc23)CC1 | 8.64% (inactive) | –
CCCN(CCC)[C@@H]1CCc2ccc(O)cc2C1 | 4.76% (inactive) | –
CC(C)CC(NP(=O)(O)O[C@@H]1O[C@@H](C)[C@H](O)[C@@H](O)[C@H]1O)C(=O)NC(Cc1c[nH]c2ccccc12)C(=O)O (some centres undefined) | 14.3% (inactive) | –
CCCN(CCC)[C@@H]1CCc2cccc(O)c2C1 | -3.61% (inactive) | –
CCCN(CCC)[C@H]1CCc2c(F)ccc(O)c2C1 | -4.98% (inactive) | –
COc1ccc2c(c1)C13CCCCC1C(C2)N(C)CC3 (centres undefined) | -6.19% (inactive) | –
O=C1/C(=C/c2ccccc2)C[C@@]2(O)[C@H]3Cc4ccc(O)c5c4[C@@]2(CCN3CC2CC2)[C@H]1O5 | – | 6.19 µM (active)
N[C@@H](Cn1oc(=O)[nH]c1=O)C(=O)O | -3.29% (inactive) | –
CC(C)(O)[C@@H]1[C@H]2OC(=O)[C@@H]1[C@]1(O)C[C@H]3O[C@]34C(=O)O[C@H]2[C@]14C (tested in a mixture with another compound) | -3.51% (inactive) | –
